# From PubChem BioAssay
# The source made the active and inactive calls.
# Key:
# [1] = system: Human papillomavirus type 1a protein E7 (residues 44-93); assay: HPV1a E7 fragment binders on microarrays, primary screen, biochemical, small-molecule microarray, residues 44-93, 635 nm fluorescence (AID 1108); details: small-molecule microarray binding, fluorescence 635 nm; higher = more signal;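 further: E7 fragment applied at 1 µg/mL in TBST for 1 h at 4 C; score combines spot fluorescence with its signal to noise ratio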
# [2] = modulators of HCV replicon luciferase signal, primary screen, HCV replication inhibitor project, Huh7 cells, luciferase reporter (AID 1109); details: 48 h, higher = more signal;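 further: huh7 hepatoma cells harbouring a luciferase neomycin HCV replicon reporter; luciferase luminescence as measure of HCV replicon replication; test concentration not given here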
# [3] = molecular target: Left-right determination factor 2 (Homo sapiens) (UniProt O00292); assay: LEFTY2 binders on small-molecule microarrays, primary screen, biochemical, small-molecule microarray, 635 nm fluorescence scan (AID 1110); details: LEFTY2 binding, higher = more signal
# [4] = molecular target: Calmodulin-1 (Homo sapiens) (UniProt P0DP23); assay: CALM1 binders on microarrays, EGTA buffer, profiling panel, biochemical, small-molecule microarray, Cy5-labelled CALM1 (AID 1111); details: Cy5-CALM1 binding fluorescence, higher = more signal;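 further: labelled calmodulin applied in Tris saline Tween buffer holding calcium plus EGTA and DTT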
# [5] = molecular target: Calmodulin-1 (Homo sapiens) (UniProt P0DP23); assay: calcium-bound CALM1 binders on microarrays, profiling panel, artefact control for SMM control-protein annotation, biochemical, small-molecule microarray, Cy5-labelled CALM1, plus calcium (AID 1112); details: Cy5-CALM1 binding fluorescence, higher = more signal;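 further: score merges spot fluorescence with signal to noise from triplicate slides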
# [6] = small-molecule microarray binders of probe aWnt5a, primary screen, biochemical, biotinylated probe, 635/667 nm fluorescence (AID 1113); details: higher = more signal;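 further: score merges 667 nm fluorescence intensity with signal-to-noise per printed feature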
# [7] = small-molecule microarray binders of probe aShh, primary screen, biochemical, biotinylated probe, 635/667 nm fluorescence (AID 1114); details: higher = more signal;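 further: probe is biotin-labelled aShh protein from a stem cell growth factor screen; measures binding of labelled protein to compounds printed on the slide; score merges feature fluorescence at 667 nm with signal-to-noise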
# [8] = small-molecule microarray binders of probe aNog, primary screen, biochemical, biotinylated probe, 635/667 nm fluorescence (AID 1115); details: higher = more signal;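 further: probe is biotinylated aNog protein used at 0.15 µg/mL for 1 h at 4 C; z-score combines 667 nm fluorescence of each spot with its signal to noise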
# [9] = molecular target: Torsin-1A-interacting protein 1 (Homo sapiens) (UniProt Q5JTV8); assay: LAP1 binders from COS7 cell lysate, primary screen, small-molecule microarray, 635/667 nm fluorescence (AID 1116); details: COS7-hLAP1 lysate binding, 635 nm fluorescence, higher = more signal
# [10] = molecular target: Alpha-bungarotoxin (Bungarus multicinctus) (UniProt P60615); assay: alpha-bungarotoxin binders on microarray, profiling panel, artefact control for SMM control protein annotation, biochemical, small-molecule microarray, Alexa647 label, 635/667 nm fluorescence (AID 1117); details: alpha-BTX-A647 binding fluorescence, higher = more signal
# [11] = molecular target: Albumin (Bos taurus) (UniProt P02769); assay: bovine serum albumin binders on microarray, profiling panel, artefact control for SMM control protein annotation, biochemical, small-molecule microarray, Alexa647 label, 635/667 nm fluorescence (AID 1118); details: BSA-A647 binding, fluorescence 635 nm, higher = more signal;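 further: score merges 667 nm emission intensity and signal-to-noise per printed compound spot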
# [12] = small-molecule microarray binders of probe aXIP, primary screen, biochemical, NeuroSMM set, 635/667 nm fluorescence (AID 1119); details: higher = more signal, called active from +8 up or from −8 down;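 further: probe is the protein aXip251-270 applied at 1 µg/mL to compound-printed slides; binding of probe to printed compounds measured as 667 nm fluorescence plus signal to noise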
# [13] = small-molecule binders of probe aNOTCH3, primary screen, biochemical, small-molecule microarray, 635/667 nm fluorescence (AID 1120); details: higher = more signal;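 further: probe is a biotin-tagged antibody raised against NOTCH3 rather than NOTCH3 protein; score merges spot fluorescence near 667 nm with spot signal to noise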
# [14] = small-molecule binders of probe aNOTCH2, primary screen, biochemical, small-molecule microarray, 635/667 nm fluorescence (AID 1121); details: higher = more signal;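 further: score merges feature fluorescence read at 667 nm with its signal to noise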
# [15] = molecular target: Carbonic anhydrase 2 (Homo sapiens) (UniProt P00918); assay: CAII small-molecule binders, profiling panel, biochemical, small-molecule microarray, Alexa647-labelled CAII (AID 1122); details: CAII-A647 binding fluorescence, higher = more signal
# [16] = COS7 lysate on small-molecule microarray, probe aHis, 635 nm (AID 1123); details: COS7 cell lysate, fluorescence, higher = more signal;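 further: z-score combines 667nm fluorescence intensity with signal-to-noise per printed compound spot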
# [17] = compound binding in COS7 lysate, probe aLAP1, primary screen, cell lysate, small-molecule microarray (AID 1124); details: probe aLAP1, fluorescence, higher = more signal;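 further: lysate comes from COS7 cells expressing LAP1 and is applied at 0.3 µg/mL; score merges spot fluorescence near 667 nm with signal-to-noise over triplicate slides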
# [18] = system: Sam68 (KHDRBS1); assay: Sam68 small-molecule binders, primary screen, biochemical, small-molecule microarray, 635 nm fluorescence (AID 1125); details: small-molecule microarray binding, higher = more signal;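 further: score merges 667 nm channel intensity with signal to noise over triplicate slides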
# [19] = system: Chordin-like protein 2 (CHRDL2); assay: CHRDL2 small-molecule binders, primary screen, biochemical, small-molecule microarray, 635 nm fluorescence (AID 1126); details: small-molecule microarray binding, fluorescence 635 nm; higher = more signal;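 further: printed compound slides probed with Chrdl2 protein at 4 µg/mL for 1 h at 4 C; score merges 667 nm emission intensity with signal to noise over three replicate slides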
# [20] = molecular target: Concanavalin-A (Canavalia ensiformis) (UniProt P02866); assay: ConA small-molecule binders, primary screen, artefact control for SMM control protein annotation, biochemical, small-molecule microarray, Alexa647 label, 635 nm (AID 1127); details: ConA-A647 binding fluorescence, higher = more signal;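 further: z combines 667 nm emission intensity with signal-to-noise across three replicate slides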
# Sequence of Concanavalin-A (Canavalia ensiformis) (P02866 whole entry, looked up): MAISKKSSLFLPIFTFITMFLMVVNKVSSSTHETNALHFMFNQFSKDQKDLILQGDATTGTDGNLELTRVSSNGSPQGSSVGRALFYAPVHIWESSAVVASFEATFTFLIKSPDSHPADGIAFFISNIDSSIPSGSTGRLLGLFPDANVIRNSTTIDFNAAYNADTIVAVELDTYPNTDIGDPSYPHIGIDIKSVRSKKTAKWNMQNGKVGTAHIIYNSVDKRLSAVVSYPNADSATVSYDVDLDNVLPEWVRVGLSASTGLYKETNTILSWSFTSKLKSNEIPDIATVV
# Sequence of Torsin-1A-interacting protein 1 (Homo sapiens) (Q5JTV8 whole entry, looked up): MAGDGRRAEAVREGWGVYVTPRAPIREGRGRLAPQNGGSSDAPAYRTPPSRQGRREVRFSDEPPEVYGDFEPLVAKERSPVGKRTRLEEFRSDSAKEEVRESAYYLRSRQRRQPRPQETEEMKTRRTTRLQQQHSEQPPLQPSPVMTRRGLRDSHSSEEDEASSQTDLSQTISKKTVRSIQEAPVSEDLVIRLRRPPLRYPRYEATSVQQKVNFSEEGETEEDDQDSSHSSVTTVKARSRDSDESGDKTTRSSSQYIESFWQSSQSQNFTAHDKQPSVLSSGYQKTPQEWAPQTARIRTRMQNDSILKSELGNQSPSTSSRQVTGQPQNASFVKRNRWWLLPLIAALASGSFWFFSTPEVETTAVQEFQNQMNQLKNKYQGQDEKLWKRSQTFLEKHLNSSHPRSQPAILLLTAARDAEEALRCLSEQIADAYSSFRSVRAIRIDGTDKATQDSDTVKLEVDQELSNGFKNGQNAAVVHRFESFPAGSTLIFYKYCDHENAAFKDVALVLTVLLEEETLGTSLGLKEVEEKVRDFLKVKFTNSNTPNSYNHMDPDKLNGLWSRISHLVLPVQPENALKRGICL
# Sequence of Alpha-bungarotoxin (Bungarus multicinctus) (P60615 whole entry, looked up): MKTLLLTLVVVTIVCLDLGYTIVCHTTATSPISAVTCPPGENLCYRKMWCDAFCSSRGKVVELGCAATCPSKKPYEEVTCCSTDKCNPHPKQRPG
# Sequence of Albumin (Bos taurus) (P02769 whole entry, looked up): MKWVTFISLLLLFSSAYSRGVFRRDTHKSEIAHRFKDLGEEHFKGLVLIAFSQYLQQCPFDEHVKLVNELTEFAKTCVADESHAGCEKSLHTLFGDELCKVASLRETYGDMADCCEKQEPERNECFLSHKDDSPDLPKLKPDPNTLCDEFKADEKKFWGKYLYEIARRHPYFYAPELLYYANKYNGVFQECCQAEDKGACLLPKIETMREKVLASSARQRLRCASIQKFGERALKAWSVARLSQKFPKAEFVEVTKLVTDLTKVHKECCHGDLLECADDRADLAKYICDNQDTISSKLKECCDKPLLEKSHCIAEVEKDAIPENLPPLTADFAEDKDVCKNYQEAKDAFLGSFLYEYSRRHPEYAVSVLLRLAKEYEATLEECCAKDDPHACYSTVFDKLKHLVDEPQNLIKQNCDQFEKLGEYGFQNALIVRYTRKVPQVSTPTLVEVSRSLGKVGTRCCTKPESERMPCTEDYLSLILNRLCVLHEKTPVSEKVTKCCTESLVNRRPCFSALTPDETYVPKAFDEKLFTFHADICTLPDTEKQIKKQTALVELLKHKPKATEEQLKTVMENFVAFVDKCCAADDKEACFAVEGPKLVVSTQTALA
# Sequence of Left-right determination factor 2 (Homo sapiens) (O00292 whole entry, looked up): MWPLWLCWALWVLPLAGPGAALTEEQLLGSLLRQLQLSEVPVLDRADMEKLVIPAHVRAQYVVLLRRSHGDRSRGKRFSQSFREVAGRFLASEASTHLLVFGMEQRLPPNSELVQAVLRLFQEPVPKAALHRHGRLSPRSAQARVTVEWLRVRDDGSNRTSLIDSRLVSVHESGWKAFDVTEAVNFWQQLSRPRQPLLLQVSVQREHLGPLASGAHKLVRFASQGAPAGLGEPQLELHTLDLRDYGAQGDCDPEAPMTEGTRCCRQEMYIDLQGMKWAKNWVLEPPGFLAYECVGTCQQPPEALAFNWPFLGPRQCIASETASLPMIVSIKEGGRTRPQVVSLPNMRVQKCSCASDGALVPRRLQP
SMILES,composite z-score [1],z-score [2],composite z-score [3],composite z-score [4],composite z-score [5],composite z-score [6],composite z-score [7],composite z-score [8],composite z-score [9],composite z-score [10],composite z-score [11],composite Z-score [12],composite z-score [13],composite z-score [14],composite z-score [15],composite z-score [16],composite z-score [17],composite z-score [18],composite z-score [19],composite z-score [20]
COC(=O)[C@@]1(Cc2ccc(F)cc2)[C@H]2c3cc(C(=O)N4CCCC4)n(Cc4ccc(Cl)c(C(F)(F)F)c4)c3C[C@H]2CN1C(=O)c1ccccc1,1.37,-2.42,0.04,2.51,1.42,0.963,2.64,1.16,1.68,1.57,1.02,0.267 (inactive),1.53,0.853,0.801,2.89,1.31,1.33,-0.804,1.16
C=CCNC(=O)[C@@H]1[C@H]2C(=O)O[C@H](c3ccccc3)[C@H](c3ccccc3)N2[C@H](c2ccccc2OCCO)[C@@]12C(=O)N(C(=O)OCCOC)c1ccc(C#CCC(C(=O)OC)C(=O)OC)cc12,1.12,-2.59,1.47,2.23,1.01,0.826,2.18,2.79,2.74,3.06,0.718,1.26 (inactive),1.41,0.526,0.505,3.05,1.33,1.32,1.49,1.15
CCN(CC)c1ccc(N2CC=CC34O[C@@H]5C=CCOC(=O)[C@@H]5[C@H]3C(=O)N(CCCCCO)[C@@H]4C2=O)cc1 (stereo not given in full),0.221,-0.323,-0.938,-0.385,-0.0559,0.195,0.147,0.277,0.975,-1.28,0.347,1.21 (inactive),-0.193,-0.146,0.861,1.17,1.04,-0.0514,-1,-1.47
COCCn1c(C(=O)N2CCCC2)cc2c1C[C@H]1CN(C(=O)c3ccccc3)[C@@](Cc3ccc(OC)cc3)(C(=O)OC)[C@@H]21,0.279,-1.62,-0.464,2.67,1.33,0.0365,0.21,-0.401,3.21,0.626,1.11,0.433 (inactive),0.512,0.384,0.868,2.11,1.11,0.424,-0.975,1.05
C=C(C(=O)CC[C@@H](OC(C)=O)c1ccc(OCCO)cc1)C(C)C,0.522,-1.88,-0.384,-0.43,-0.908,0.117,-0.0866,0.365,0.159,0.227,0.773,0.154 (inactive),-0.122,-0.0908,0.76,1.57,-0.773,0.135,0.0246,0.187
CN(C)CCCCNC(=O)[C@@H]1C[C@@H]2C(=O)N[C@@H](CCCCN)C(=O)N2[C@@H]1c1cccc(OCCO)c1,0.572,-0.289,-1.55,-0.328,-0.547,-0.12,0.0735,0.42,0.482,-0.863,-0.564,0.703 (inactive),-0.0918,0.0072,0.42,2.85,0.429,-0.266,-0.0061,0.344
C=C(CCCC)C(=O)CC[C@@H](OC(=O)c1ccccc1-c1ccccc1C(=O)O)c1ccc(CO)o1,0.776,-0.705,0.584,-0.213,-0.483,-0.0478,0.108,-0.266,1.23,-0.146,0.26,-0.27 (inactive),0.135,-0.0028,0.549,0.413,0.941,1.18,0.593,0.786
CN(C)CCCC[C@@H]1NC(=O)[C@H]2C[C@@H](C(=O)NCCCCCNC(=O)CS)[C@@H](c3ccc(O)cc3)N2C1=O,-0.781,0.579,-1.34,-0.0462,0.586,-0.124,-0.0396,-0.0793,0.172,0.808,0.74,0.157 (inactive),-0.374,-0.127,-0.204,0.268,-0.733,-1.38,-0.688,0.734
Cc1ccc(S[C@]2(C(=O)NCC(C)C)CC(=O)N(Cc3ccccc3)[C@@H]2c2ccc(CO)cc2)cc1,0.725,-1.99,-1.83,-0.624,-0.249,-0.141,-0.0904,0.596,0.769,0.147,0.397,0.941 (inactive),-0.406,0.0196,0.748,1.78,0.984,-0.0273,-2.02,-1.1
[N-]=[N+]=Nc1ccccc1[C@@H]1OC(c2ccc(OCCCO)cc2)=N[C@]1(CCS(=O)(=O)c1ccccc1)C(=O)N1CCCCC1,1.22,0.0018,-0.175,2.16,1.26,0.129,0.408,0.755,1.79,3.01,1.03,-0.0281 (inactive),0.144,0.139,0.625,1.93,0.686,1.29,-0.74,1.2
COCC1C2CC[C@H]3C(OCc4ccc(F)cc4C(F)(F)F)OC[C@]4(C)[C@H]3C2=C(CN4C(=O)OC(C)(C)C)[C@H](C)C1COC (stereo not given in full),1.37,-0.386,-0.13,2.61,1.37,0.0017,0.177,2.19,1.56,0.9,1.05,0.973 (inactive),0.202,0.214,0.698,3.39,0.63,1.2,-1.12,1.13
